Screening results (PubChem BioAssay)
RBX1-CUL1 inh: inhibitors of human ROC1-CUL1 ubiquitin ligase activity; in vitro K48 di-Ub FRET, acceptor:donor ratio, 45 min; E3 ubiquitin-protein ligase RBX1 (Homo sapiens) + Cullin-1 (Homo sapiens), P62877+Q13616; inhibition, % at 10 µM; 140,000 tested, 0.6% active; in the data active means inhibition above about 25%
Target sequence (P62877 whole entry, looked up): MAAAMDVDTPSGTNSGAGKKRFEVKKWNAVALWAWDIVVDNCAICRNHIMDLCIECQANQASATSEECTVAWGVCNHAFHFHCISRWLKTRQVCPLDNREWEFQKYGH
Target sequence (Q13616 whole entry, looked up): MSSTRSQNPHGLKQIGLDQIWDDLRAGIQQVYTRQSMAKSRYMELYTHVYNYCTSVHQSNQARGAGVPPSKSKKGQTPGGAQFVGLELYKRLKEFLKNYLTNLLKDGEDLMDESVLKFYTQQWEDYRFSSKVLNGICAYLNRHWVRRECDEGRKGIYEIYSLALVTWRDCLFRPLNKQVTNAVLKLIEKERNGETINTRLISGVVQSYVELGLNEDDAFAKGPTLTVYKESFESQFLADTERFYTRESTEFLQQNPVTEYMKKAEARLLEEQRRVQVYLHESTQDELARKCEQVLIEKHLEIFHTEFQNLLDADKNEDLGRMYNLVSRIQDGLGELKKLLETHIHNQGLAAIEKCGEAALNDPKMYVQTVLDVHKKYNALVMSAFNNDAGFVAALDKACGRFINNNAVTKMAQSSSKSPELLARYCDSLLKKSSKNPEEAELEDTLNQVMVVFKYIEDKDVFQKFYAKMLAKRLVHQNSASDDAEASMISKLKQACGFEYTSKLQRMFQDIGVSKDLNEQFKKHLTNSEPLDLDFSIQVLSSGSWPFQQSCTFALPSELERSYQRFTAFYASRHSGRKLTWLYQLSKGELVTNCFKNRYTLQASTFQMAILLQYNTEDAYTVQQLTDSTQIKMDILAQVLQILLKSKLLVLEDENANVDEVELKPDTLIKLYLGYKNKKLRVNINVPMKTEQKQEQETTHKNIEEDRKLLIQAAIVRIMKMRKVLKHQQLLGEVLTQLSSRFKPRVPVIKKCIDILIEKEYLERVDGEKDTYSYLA
An asterisk follows results filed as active. The entries come from a sample that favours hits as a whole.

SMILES	RBX1-CUL1 inh
CCOC(=O)c1c(-c2ccc(C)cc2)csc1NC(=O)c1sc2cccc(Cl)c2c1Cl	-9.5
O=C1C=CC(=O)c2c1c(-c1ccccc1)nn2-c1ccccc1	92.0*
Oc1ccc2c(c1)c(-c1ccccc1)nn2-c1ccccc1	-2.4
CN(Cc1ccc(F)cc1)c1ccc(OCC(=O)NCCc2cccc(Cl)c2)nn1	-2.6
COc1ccc(CN2C(=S)N(c3ccc(OC)cc3)C(=O)C2CC(=O)Nc2ccc(OC(F)(F)Cl)cc2)cc1 (stereo not given)	7.3
COc1cccc(C2Oc3ccc(C)cc3C(=O)C2=O)c1 (stereo not given)	-2.1
Cc1ccc(N2NC(=O)/C(=C/c3ccc(F)cc3)C2=O)cc1C	77.6*
O=C(O)COc1ccccc1/C=C1\C(=O)Nc2ccc(Br)cc21	5.2
O=c1[nH]c(-c2ccc(-c3ccccc3Cl)o2)nc2sc3c(c12)CCCC3	12.2
Cc1ccc(C(N)=O)c[n+]1C	-2.8
Cc1ccccc1Cn1c(=O)c2c(nc3[nH]c(C)c(C)n32)n(C)c1=O	-1.5
COc1cc(Br)cc(/C=C2\C(=O)NN(c3ccc(C)c(Cl)c3)C2=O)c1O	43.0*
O=C(O)c1cccc(NC(=O)c2ccc3c(c2)C(=O)N(C2CCCCC2)C3=O)c1	26.5*
C=CCN1C(=O)NC(=O)/C(=C\c2cc(Br)ccc2OCc2ccc(Cl)cc2Cl)C1=O	101.0*
CCSc1nnc(NC(=O)C(C(F)(F)F)C(F)(F)F)s1	31.7*
CC(=O)Oc1ccc(OC(C)=O)c2sc(=O)sc12	16.0
O=C(Nc1ccc2nc(SCC(=O)N3CCOCC3)sc2c1)c1cccc(Cl)c1	58.0*
Cc1[nH]n(-c2ccccc2)c(=O)c1C(c1ccc2c(c1)OCO2)c1c(C)[nH]n(-c2ccccc2)c1=O	45.8*
O=C(O)c1cc(NC2(c3ccccc3)C(=O)c3ccccc3C2=O)ccc1Cl	-1.6
Cc1cccc(NC(=O)CN2C(=O)S/C(=C\c3cccn3-c3cccc(C(=O)O)c3)C2=O)c1	9.8
O=C1C=C(N2CCOCC2)c2ccccc2C1=O	76.3*
COc1ccc2cccc(/C=C3\C(=O)NN(c4ccc(Cl)c(Cl)c4)C3=O)c2c1	7.8
Fc1ccc(C2CCCN(CCN3CCCC3)c3cc(F)ccc32)cc1 (stereo not given)	4.9
CCOc1ccc(S(=O)(=O)N2CCC(Cc3ccccc3)CC2)cc1	58.7*
CCC[C@H]1c2ccccc2OC(=O)[C@@H]1C(=O)OCC	6.8
SMILES	RBX1-CUL1 inh
COc1ccc(-c2[nH]ncc2/C=C(/C#N)C(=O)NCc2ccco2)cc1	-5.7
COC1=CCCSC1=Nc1ccccc1	29.9*
O=S(Cc1ccccc1F)c1nc(Cl)ns1 (stereo not given)	0.7
CSc1nccc(SCc2ccc(Cl)cc2Cl)n1	-4.4
COc1ccc(/C=C2\SC(=S)N(C3CCCCC3)C2=O)cc1O	-5.0
O=C(N/N=C/c1c(O)ccc2ccccc12)c1ccc2nc[nH]c2c1	4.0
COc1ccc(CCN2CCCC(CN(C)Cc3csc(C(C)=O)c3)C2)cc1 (stereo not given)	5.1
CCOC(=O)C=CCn1nnn(-c2ccc(Cl)cc2)c1=O	2.1
COCCN1C(=O)C(Cc2ccc(-c3cccc(C(=O)O)c3)o2)=NC1=S	34.9*
O=C(CN(c1ccccc1F)S(=O)(=O)c1ccccc1)NCCSCc1ccccc1Cl	-5.4
CCOC(=O)c1cccc(-n2c(C)cc(C=C3C(=O)N(C)C(=O)N(C)C3=O)c2C)c1	4.4
CSc1nnc(-c2ccc(NC(C)=O)cc2)n1C	2.6
CCCn1c(=O)c2c(nc3oc(C)c(C)n32)n(C)c1=O	6.8
COCC(=O)Nc1ccccc1C(=O)O	0.1
CC1=NN(c2ccccc2)C(=O)C1N=Nc1cc(Cl)ccc1C(F)(F)F (stereo not given)	-6.7
CCOC(=O)c1nn(-c2ccc3c(c2)OCCO3)cc1O	2.1
CCOc1cc(/C=N\n2cnnc2)cc(Br)c1OCC(N)=O	6.9
CCOC(=O)C1=C(C)N=c2s/c(=C/c3ccsc3)c(=O)n2C1c1ccc(OC)cc1 (stereo not given)	2.4
Clc1ccc(-c2csc(N3CCCN(c4nc(-c5ccc(Cl)cc5)cs4)CC3)n2)cc1	-3.5
COc1ccc(C(=O)n2nc(-c3ccc(Cl)cc3)nc2N)cc1	1.6
NS(=O)(=O)c1cnccc1Sc1cccc(Cl)c1	-2.5
COc1cc(/C=C2\C(=O)NN(c3ccc(C)cc3)C2=O)cc(OC)c1OC	0.6
O=C(Cn1cnc([N+](=O)[O-])c1[N+](=O)[O-])Nc1cccnc1Cl	-2.3
CCOC(=O)C1=C(C(=O)OCC)SC2(S1)C(C(=O)OCC)=C(C(=O)OCC)SC1=C2c2ccc(C)cc2N(C(C)=O)C1(C)C	-5.1
NS(=O)(=O)c1ccc(N=C2CC(=O)Oc3ccccc32)cc1	4.3
SMILES	RBX1-CUL1 inh
C/C(=N\Nc1ccccc1[N+](=O)[O-])c1ccc2ccccc2c1	-14.4
CCOC(=O)c1c(C)sc(-c2c(-c3ccc(OC)c(F)c3)[nH]c3[nH]c(=O)[nH]c(=O)c23)c1O	4.3
Cc1nc2ccc(C(=O)Oc3ccc(Cl)cc3)cc2nc1C	6.4
Cc1ccc(C(=O)O)cc1-c1ccc(/C=C2\SC(=O)N(Cc3ccccc3F)C2=O)o1	50.2*
c1ccc(-n2cnc3ncncc32)cc1	-3.5
COc1ccc(C2C3=C(N=c4s/c(=C/c5ccc(C(C)C)cc5)c(=O)n42)c2ccccc2CC3)cc1 (stereo not given)	3.4
CC(=O)/C(C#N)=C/c1ccc(C#N)o1	2.7
Nc1cc(S(=O)(=O)O)cc(C(=O)O)c1O	11.6
CCOc1ccc(Br)cc1/C=C1/C(=O)NN(c2ccc(I)cc2)C1=O	21.3
CCOc1cc(/C=C2\C(=O)NN(c3ccccc3)C2=O)cc(Br)c1OCCCOc1ccc(C)cc1	16.6
Cc1cccc(N2NC(=O)/C(=C/c3ccccc3)C2=O)c1	-8.7
COC(=O)c1c(-c2ccc(C)cc2)csc1NC(=O)c1ccc(F)cc1	-4.5
O=C1CC(=O)c2sc3nc(-c4ccccc4)ccc3c2N1	0.5
O=C1c2cccc([N+](=O)[O-])c2C(=O)N1c1cccc(Cl)c1Cl	0.7
Cc1cccc(N2C(=O)C=C(c3ccc(Cl)cc3)C2=O)c1	1.6
O=C(O)c1ccc2c(c1)C(=O)N(CCCO)C2=O	9.7
O=C1NC(=S)NC(=O)C1=Cc1cc(Cl)ccc1OCc1ccc(C(=O)O)cc1	12.3
CCCCNC(=O)[C@H]1C[C@@H](C(=O)OC)N(C)[C@H]1c1cccc(F)c1F	-2.0
CCOc1c(Cl)cc(CNc2ccc(N3CCCC3)cc2)cc1OC	67.8*
Cc1n[nH]c(C)c1N=Nc1ccc(C(=O)O)cc1	7.4
Nc1nc(N)c2sc3nc(-c4cccs4)cc(-c4ccc(F)cc4)c3c2n1	6.4
O=C1c2c(Cl)c(Cl)c(Cl)c(Cl)c2C(=O)C1C(c1ccccc1)c1ccccc1	61.6*
Cc1ccc(/C=c2/sc3n(c2=O)C(c2ccc(C)cc2)C2=C(N=3)c3ccccc3CC2)cc1 (stereo not given)	3.2
C=CCc1cc(/C=c2/sc3n(c2=O)C(c2ccc(OC)cc2OC)C(C(=O)OCC)=C(C)N=3)cc(OC)c1O (stereo not given)	-6.1
O=S(=O)(NCc1ccc2c(c1)OCO2)c1cccc(F)c1	2.7
SMILES	RBX1-CUL1 inh
CCN1C(=O)CC(CC(=O)N2CCN(c3ncccn3)CC2)(c2cccc(C(F)(F)F)c2)C1=O (stereo not given)	1.8
CCCCCCCC1=NN2C(=N)/C(=C/c3ccccc3C)C(=O)N=C2S1	1.9
CC1=NC(=S)NC(c2cccc(Cl)c2)C1C(=O)Nc1cccc(Cl)c1 (stereo not given)	0.5
CC1=NN(c2cc(S(=O)(=O)O)cc(C(=O)O)c2O)C(=O)C1	69.2*
COc1cc(/C=C2\C(=O)NN(c3ccccc3)C2=O)cc(Cl)c1OCCCOc1cccc(C)c1	22.7
CCOc1cc2c(=O)c(C(=O)O)cn(CC)c2cc1N1CCN(C)CC1	4.2
Cc1c(Cl)cccc1NC(=O)CSc1nnc(C)n1-c1cccc(Cl)c1	-9.9
